Measured values published in PubChem BioAssay (NCI).
Where “and” joins values, the source holds several entries; their conditions need not be identical. Identical values can stand only once. About 83,000 compounds went through this panel and 20% of them were active in at least one assay; those are over-represented in the sample as a whole.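 48-hour exposure, single concentration, 96-well plates; percent growth endpoint where 0 means no net growth. Active: below 10.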 Calls of active or inactive are those of the source.

tested on: MDA-MB-468 breast; test: NCI-60 one-dose screen, 48 h (100 = growth as untreated, 0 = no growth, -100 = all killed); conditions: 10 µM unless noted

Row | SMILES | growth
1 | CCCCCCN(C)Cc1ccc(OCCOc2ccc(CN(C)CCCCCC)cc2)cc1 | -59.9% (active)
2 | CCCCCCCCCCCCCC[n+]1cccc(C(N)=O)c1 | -59.9% (active)
3 | CC(=[N-])N1CCC[C@@H](Nc2c3ccccc3nc3ccccc23)C1.[Cl][Pt].[NH-]CCC[NH-] | -10.4% (active)
4 | COc1ccc2cc(C(C)C(=O)Nc3ccc(-c4n[nH]c(=S)n4C4CCCCC4)cc3)ccc2c1 (centres undefined) | 111% (inactive)
5 | COc1ccc(-c2cc(Cc3cccs3)c(=O)n(Cn3cncn3)n2)cc1 | 102% (inactive)
6 | COc1cc2nc(N3CCCC3)nc(NCCc3ccccc3)c2cc1OC | 6.66% (active)
7 | O=P([O-])(O)OP(=O)([O-])O.[NH-][C@H]1CCCC[C@@H]1[NH-].[OH-].[OH-].[Pt+4] | 102% (inactive)
8 | Cn1c(N)c(N=Nc2ccc(S(=O)(=O)Nc3nccs3)cc2)c(=O)n(C)c1=O | 116% (inactive)
9 | COc1ccc(Br)c2ccccc12 | 100% (inactive)
10 | CCCCCCCCCCCCNC(=S)N/N=C/c1ccc(Cl)c(Cl)c1 | 104% (inactive)
11 | Cc1nc(/N=C(\N)NC(=O)Nc2cccc(Cl)c2)sc1C | 55.2% (inactive)
12 | O=C1/C(=C/c2ccc3c(c2)OCO3)SC(=S)N1C1c2ccccc2Oc2ccccc21 | 90.4% (inactive)
13 | CC(CN(C)C)CN1c2ccccc2Sc2ccccc21 (centres undefined) | 40.2% (inactive) and 73.1% (inactive) and 64% (inactive)
14 | COc1ccc(-c2nc(-c3ccccn3)c(-c3ccccn3)n2CC(C)C)cc1OC1CCCC1 | -10.7% (active)
